{
  "source": "PubChem BioAssay (Tox21)",
  "note": "Records with an inconclusive call do not appear. A number with no mark means an inactive call. The source made the active and inactive calls. Calls come from the whole dose curve; as a rule, active = well fitted activation curve with a large enough effect in the signal ratio in the repeat runs (not every such curve was filed as active); inconclusive = weak or mixed curves; inactive = flat fitted curve, though single readings scatter; the % refers to the signal ratio. % is set by controls: 0 for no effect and ±100 for the full control effect.",
  "data": [
    {"assay": "qHTS assay to identify small molecule agonists of the TGF-beta/Smad signaling pathway (AID 1346859)", "conditions": "SBE-bla HEK293T, TGF-beta/Smad beta-lactamase reporter, 5 h; series mostly up to 76.8 µM", "text": "U.S. Tox21 Program National Center for Advancing Translational Sciences [NCATS] NIH Chemical Genomics Center [NCGC] U.S. Environmental Protection Agency [EPA] National Institutes of Environmental Health Sciences [NIEHS] National Toxicology Program [NTP] U.S. Food and Drug Administration [FDA] Tox21 Assay Overview: Transforming growth factor beta (TGF-beta) superfamily consists of a large number of structurally related dimeric proteins that act as hormones or local mediators in regulating a wide range of biological functions. This superfamily includes TGF-betas themselves, the bone morphogenetic proteins (BMPs) and the activins. These ligands induce oligomerization of serine/threonine receptor kinases and phosphorylate the cytoplasmic signaling molecules of Smad protein family. CellSensor SBE-bla HEK 293T cell line (Life Technologies, Carlsbad, CA), responsive to TGF-beta was used to screen Tox21 10K compound library for identification of agonists/antagonists of the Smad signaling pathway. This cell line contains a beta-lactamase reporter gene under control of the Smad binding element (SBE) stably integrated into HEK 293T cells.\nTox21 Assay Protocol Summary: SBE-bla HEK 293T cells were dispensed at 4,000/well in 6 uL of assay medium into black wall/clear-bottom 1536-well plates using a Multidrop Combi (ThermoFisher Scientific, Waltham, MA) dispenser. After the assay plates were incubated at 37 C and 5% CO2 for an overnight, 23 nL of compounds dissolved in DMSO, positive controls or DMSO only was transferred to the assay plate by a Pintool station (Kalypsys, San Diego, CA). The assay plates were incubated at 37 C and 5% CO2 for 5 hr. One uL of LiveBLAzer B/G FRET substrate (Life Technologies) was added using a Flying Reagent Dispenser (Aurora Discovery, San Diego, CA) and the plates were incubated at room temperature for 2 hr. Fluorescence intensity (405 nm excitation, 460 nm and 530 nm emissions) was measured using an Envision plate reader (PerkinElmer, Shelton, CT).", "values": [
      {"smiles": "Cc1cc(C(C)(C)c2ccc(O)c(C)c2)ccc1O", "outcome": "inactive"},
      {"smiles": "CNC(=O)Oc1cc(C)c(SC)c(C)c1", "outcome": "inactive"},
      {"smiles": "O=C1C(I)=CC(=C(c2cc(I)c(O)c(I)c2)c2ccccc2C(=O)O)C=C1I", "outcome": "inactive"},
      {"smiles": "CN1CSC(=S)N(C)C1", "outcome": "inactive"},
      {"smiles": "O=S(=O)(C(Cl)(Cl)Cl)C(Cl)(Cl)Cl", "outcome": "inactive"},
      {"smiles": "OC(Cc1ccccc1Cl)(Cn1[nH]cnc1=S)C1(Cl)CC1", "note": "(centres undefined)", "outcome": "inactive"},
      {"smiles": "CCOC(=O)C(O)(c1ccc(Cl)cc1)c1ccc(Cl)cc1", "outcome": "inactive"},
      {"smiles": "COc1ccc(C(c2ccc(OC)cc2)C(Cl)(Cl)Cl)cc1", "outcome": "inactive"},
      {"smiles": "COc1cc(OC)c(OC)cc1C=O", "outcome": "inactive"},
      {"smiles": "C[C@]12CC[C@@H](O)C[C@@H]1CC[C@@H]1[C@@H]2CC[C@]2(C)C(=O)CC[C@@H]12", "outcome": "inactive"},
      {"smiles": "Cc1ccc2nc3sc(=O)sc3nc2c1", "activation": "-3.69% [at 15.8 µM]"},
      {"smiles": "Cc1cc(C)c(C(=O)P(=O)(c2ccccc2)c2ccccc2)c(C)c1", "outcome": "inactive"},
      {"smiles": "Nc1ccc([N+](=O)[O-])cc1", "outcome": "inactive"},
      {"smiles": "N#Cc1cc([N+](=O)[O-])ccc1N", "outcome": "inactive"},
      {"smiles": "Cc1ccc(N(SC(F)(Cl)Cl)S(=O)(=O)N(C)C)cc1", "outcome": "inactive"},
      {"smiles": "Oc1c(I)cc(I)cc1I", "outcome": "inactive"},
      {"smiles": "CCN(CC)C(=O)Cl", "outcome": "inactive"},
      {"smiles": "CC(c1ccccc1)(c1ccc(O)cc1)c1ccc(O)cc1", "outcome": "inactive"},
      {"smiles": "OCC(c1ccc(Cl)cc1)c1ccc(Cl)cc1", "outcome": "inactive"},
      {"smiles": "c1ccc2c(c1)Sc1ccccc1N2CC1CN2CCC1CC2", "note": "(centres undefined)", "outcome": "inactive"},
      {"smiles": "CC1COC(Cn2cncn2)(c2ccc(Oc3ccc(Cl)cc3)cc2Cl)O1", "note": "(centres undefined)", "outcome": "inactive"},
      {"smiles": "O=C(Nc1ccccc1-c1ccc(Cl)cc1)c1cccnc1Cl", "outcome": "inactive"},
      {"smiles": "ClC1=C(Cl)[C@]2(Cl)[C@@H]3[C@@H](Cl)[C@H]4O[C@H]4[C@@H]3C1(Cl)C2(Cl)Cl", "outcome": "inactive"},
      {"smiles": "Clc1ccccc1-c1ccccc1Cl", "outcome": "inactive"}
    ]}
  ]
}
